Assay outcomes: PubChem, Sanford-Burnham Center for Chemical Genomics
HIF-2a block – inhibitors of HIF-2a. 360,000 compounds, 0.72% hits. inhibition, % at 18.8 µM. 786-0 RCC cells HIF-2a reporter, luciferase luminescence, overnight. AID 624352;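 active = inhibition of the luminescence signal of 40% or more relative to plate controls, in a single-dose primary screen at 18.75 µM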
KKLEB tox – reduces viability of KKLEB cystic fibrosis airway cells. KKLEB CF airway cells viability, ATPlite luminescence, overnight; active compounds read low; cells stimulated with P. aeruginosa culture filtrate. activity change (cytotoxicity), % at 5 µM. 360,000 compounds, 0.36% hits. AID 602141;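 active = corrected activity change at or below -50% at 5 µM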
CF NFkB block – blocks PAF-induced NF-kB reporter in cystic fibrosis cells; KKLEB NF-kB-GFP reporter, GFP fluorescence overnight; inhibition, % at 5 µM; 360,000 compounds, 0.86% hits; AID 588850;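 active = at least 50% inhibition at 5 µM, scaled per plate between neutral and stimulator controls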;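 note: PAF is a Pseudomonas aeruginosa culture filtrate used as stimulus; plate controls were PAF-stimulated DMSO wells for no effect and unstimulated DMSO wells for full effect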
Peg3 promoter – reduces Peg3 promoter-driven luciferase expression in HeLa | HeLa PEG-Prom luciferase reporter, luminescence, overnight | inhibition, % at 20 µM | 360,000 compounds, 1.7% hits | AID 588405;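 active = inhibition of at least 50% at 20 µM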
TWEAK-Fn14 inh – TWEAK-Fn14 signaling inhibition; inhibition, % at 10 µM; AID 1159606; TWEAK-stimulated Fn14 reporter cells, luciferase luminescence, 8 h; 360,000 compounds, 2% hits; in the data active = inhibition above about 50%
TROY signal inh – TROY signaling inhibition; Q293 LMP1-TROYcd NF-kB luciferase reporter, 4 h; inhibition, % at 10 µM; 360,000 compounds, 0.98% hits;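 active = compounds whose plate-normalised and pattern-corrected inhibition of the luciferase reporter signal at the single screening dose is 50% or more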
* marks the source's active call; other numbers are inactive results; / = not tested or not shown. This is a sample that favours compounds with a hit; in the whole collection about 4% have one here.

SMILES | HIF-2a block | KKLEB tox | CF NFkB block | Peg3 promoter | TWEAK-Fn14 inh | TROY signal inh
CCOC(=O)c1c(CSc2ccccc2)n(C)c2cc(Br)c(OCC(O)CNC(CO)(CO)CO)cc12 (configuration not stated) | 34 | -6 | -4 | 97* | 10 | 24
CCN1C[C@@H]2[C@@H]3C(=O)N(C)C(=O)[C@@H]3[C@](Cc3ccccc3)(C(=O)OC)N2C1=NCc1ccccc1 | 9 | 1 | 8 | -9 | 2 | -18
COCC(=O)N1CCCC(CNS(=O)(=O)c2ccc(OC)cc2)C1 (configuration not stated) | 7 | 2 | -23 | 12 | -9 | 71*
O=C(NC1CCCC1)c1sc(=S)n2c1[nH]c(=O)c1ccccc12 | -15 | -25 | 47 | 28 | -3 | 72*
CC(NC(=O)COC(=O)c1cc(NS(=O)(=O)c2ccc(Cl)c([N+](=O)[O-])c2)ccc1O)C1CC2CCC1C2 (configuration not stated) | 84* | 4 | -16 | 96* | -7 | 49
C=C1C[C@@H]2C[C@@H]2CN(S(=O)(=O)c2ccc(C)cc2)[C@@H]1c1ccco1 | 9 | / | / | / | 10 | 16
CCN(CC(=O)Nc1cc(Cl)ccc1C)C(=O)C1CCN(c2ncnc3sc(C)c(C)c23)CC1 | 11 | -14 | 42 | 66* | 39 | 36
Cc1ccc(-c2nnc(SCC(=O)N/N=C/c3ccccc3C(=O)O)n2-c2ccc(C)cc2)cc1 | 7 | -1 | -8 | 3 | 92* | 0
CCOc1ccc(NC(=S)N2CCC(NC(=O)C3CCCCC3)CC2)cc1 | 3 | 5 | -4 | -7 | 11 | -31
Cc1[nH]nc(C(F)(F)F)c1N=NN1CCOCC1 | 18 | 2 | -24 | 23 | 27 | 7
OC(C1=CC(=Cc2ccncc2)c2ccccc21)c1ccncc1 (configuration not stated) | 21 | -4 | -14 | -3 | 55* | 29
Cc1ccc(-c2nc3cc(N)ccc3o2)c(C)c1 | -85 | 10 | -10 | -199 | 46 | 9
O=C(NCc1cccc(Cl)c1)c1cccc2c(-c3cccnc3)coc12 | -28 | -15 | -6 | -4 | 90* | 56*
CCCCN1C(=O)C2(OCCCO2)c2cccc(C)c21 | 13 | 6 | -5 | 17 | 100* | 2
O=C(c1ccco1)N1CCN(c2ncnc3c2nnn3Cc2ccccc2Cl)CC1 | -20 | -9 | -2 | 16 | -24 | 11
CCOc1ccc(-c2cc(C(=O)NCCCn3ccnc3)c3cc(Br)ccc3n2)cc1 | 7 | -45 | -167 | 106* | -22 | -69
Nc1ncnc2c1ncn2C1O[C@H](CO)[C@@H](O)[C@@H]1O (some centres not stated) | 15 | -46 | -3 | 12 | -10 | -13
CC(C)C[C@@H](CN1CCC[C@@H]1CN1C(=S)NC[C@@H]1Cc1ccccc1)N1C[C@H](Cc2ccc(O)cc2)N(CC2CCCCC2)C1=S | -1 | -10 | 23 | -12 | -7 | 13
COc1ccc(/C=C/C(=O)NC(=S)NNC(=O)c2cnccn2)cc1 | 1 | -12 | 40 | 52* | -22 | 17
CC1(C)Cc2c(c(N3CCOCC3)nc3snc(N)c23)CO1 | 38 | -11 | 32 | 65* | 5 | 29
CCCc1c(C(=O)N/N=C/c2ccc(OCc3ccccc3)c(OC)c2)nnn1-c1nonc1N | -10 | 27 | -36 | -89 | -26 | -8
CCN(CC)CCOc1c(Br)ccc2c1sc1nc3n(c(=O)c12)CCC3 | -26 | 12 | -18 | 10 | -30 | -35
COc1ccc(/C=C2/SC(=S)N(Cc3ccccc3)C2=O)cc1O | -111 | 7 | -5 | -151 | -22 | -27
NC(N)=N/N=C/c1cc([N+](=O)[O-])ccc1O | -9 | -14 | 6 | 0 | -4 | -33
Cc1ccccc1Nc1nc(N)c2ccccc2n1 | -107 | -25 | 22 | -201 | 53* | -34
SMILES | HIF-2a block | KKLEB tox | CF NFkB block | Peg3 promoter | TWEAK-Fn14 inh | TROY signal inh
CC1CN2C(c3ccc(Cl)cc3)=CSC2=N1 (configuration not stated) | 13 | 2 | -8 | 14 | 3 | 9
Cc1ccc(NC(=O)c2c3c(nc4ccccc24)CCC3)cc1S(=O)(=O)N(C)C | 21 | -2 | 9 | 21 | 71* | 48
O=C(NCc1ccc(F)c(F)c1)c1cccc2c(-c3cccnc3)coc12 | -43 | 3 | -15 | -31 | 33 | 28
C#CCOCCOCCOCCNc1nc(N2CCN(C(=O)CCCCCCCCCCNC(=O)[C@H]([C@@H](C)CC)n3cc(CCCCCN)nn3)CC2)nc(N2CCN(C(=O)CCCCCCCCCCNC(=O)[C@H]([C@@H](C)CC)n3cc(CCCCN=C(N)N)nn3)CC2)n1 | -4 | 13 | -46 | 71* | 42 | 39
O=C(CCCN1C(=O)/C(=C/c2cccc(Br)c2)SC1=S)Nc1ccccn1 | 66* | -22 | 22 | 62* | 49 | 11
Cc1cccc(N=Nc2ccc(O)c3ncccc23)c1 | -94 | 3 | -4 | -102 | 90* | -37
COC(=O)c1ccc([C@H](NC(=O)c2ccco2)[C@]2(C)C[C@H]2C2CCCCC2)cc1 | 1 | -7 | 3 | 1 | -9 | 6
O=C(/C=C/c1ccc(O)cc1)c1ccc(O)cc1O | -15 | -5 | -9 | -155 | 59* | -22
CCn1ccnc1CNC(=O)c1ccc(OC2CCN(C(=O)COC)CC2)cc1 | 6 | -9 | 14 | 4 | 0 | 14
Cc1n[nH]c(C)c1S(=O)(=O)Nc1ccc2c(c1)OCCO2 | 26 | 1 | 8 | -15 | 82* | 63*
COc1ccccc1-c1oc2ccccc2c1C#CC1(N)CCCCC1 | 9 | -18 | 8 | 72* | -1 | -7
CC(C)(C)CC(=O)O/N=C(\N)c1ccccn1 | 22 | 7 | 1 | -13 | 61* | 0
O=C(N=C1SC2CS(=O)(=O)CC2N1c1ccccc1)C1CCCCC1 (configuration not stated) | 1 | 7 | -11 | 13 | 8 | 4
CCOC(=O)CSc1c(-c2ccc(Cl)cc2)[nH]c2ccccc12 | -146 | -4 | 5 | 15 | 4 | -22
CC(=O)Nc1ccccc1OCC(=O)c1cc(C)n(Cc2cccs2)c1C | -35 | -3 | 7 | -258 | 64* | 36
CC(=O)N1CCN(CCS(=O)(=O)c2ccc(Br)cc2)CC1 | -8 | 6 | -20 | 4 | 6 | 16
COc1ccc(-c2nn(-c3ccccc3)cc2/C=C/C(=O)N2CCN(c3ccccn3)CC2)cc1 | -9 | -15 | 38 | 52* | 44 | 10
COc1ccc(N2N=NN(C(C)C)C2=C(Cl)c2nnnn2-c2ccc(OC)cc2)cc1 | -157 | 6 | -2 | -95 | 0 | -33
